From PubChem
HTT-AS promoter: Primary qHTS for Identification of Small Molecule Activators of Huntingtin-Antisense Promoter Activity; HEK293 HTT-AS promoter firefly luciferase reporter, 24 h; response scale: percent change from vehicle, -100% = no light; Potency, µM (highest dose often 57.5 µM), usual class: activators; 48,000 tested, 0.24% active; note: nearly all actives have a fitted effect of over 55% in size
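Quantitative HTS used concentration series of up to 57.5 uM final on HEK293 luciferase reporter cells, 24 h at 37 degrees C. Readout was Dual-Glo firefly luminescence.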
HTT promoter inh: Primary qHTS for Identification of Small Molecule Inhibitors of Huntingtin Promoter Activity; Potency, µM (top dose mostly 57.5 µM), hits mostly inhibitors; HEK293 HTT promoter firefly luciferase reporter, 24 h; AID 1508623, 2021; 48,000 tested, 0.93% active; note: nearly all actives have a fitted effect of over 50% in size
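Quantitative HTS used concentration series of up to 57.5 uM final on HEK293 luciferase reporter cells, 24 h at 37 degrees C. Readout was Dual-Glo firefly luminescence.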
B2AR arrestin ag: qHTS assay of beta-arrestin-biased ligands of beta2-adrenergic receptor: NCGC Sytravon Library Screen; AID 1347077, 2019; Potency, µM (highest dose often 46.1 µM), hits mostly activators; 44,000 tested, under 10 active; HTLA Tango cells, beta-arrestin recruitment, luciferase luminescence, 18 h
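Receptor–beta-arrestin recruitment read by tTA-responsive luciferase: compound titrations (up to 46 µM) incubated 18 h with Tango cells, then luminescent substrate 15 min at room temperature. Concentration-response fits classified by r2, efficacy and activity.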
GALK inhibitor: qHTS Assay for Inhibitors of Human Galactokinase (GALK): NCGC Sytravon Library Screen; recombinant GALK, Kinase-Glo ATP luminescence, 1 h; Potency, µM (highest dose often 57.5 µM), most hits filed as inhibitors; 44,000 tested, under 10 active; P51570
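Luminescent ATP-depletion readout (Kinase-Glo Plus) after 1 h room-temperature incubation of human GALK (5 nM) with galactose 100 µM and ATP 35 µM, pH 8.0 HEPES/Mg2+ buffer; compounds tested in qHTS format.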
TSG101-PTAP inh: qHTS Validation Assay for Inhibitors of HIV-1 Budding by Blocking the Interaction of PTAP/TSG101: Sytravon Library Screen; Potency, µM (highest dose often 115 µM), actives largely listed as inhibitors; 44,000 tested, under 10 active; Fluorescence polarization, FITC-PTAP peptide/Tsg101, 20 min
Target sequence (Q99816 whole entry, looked up): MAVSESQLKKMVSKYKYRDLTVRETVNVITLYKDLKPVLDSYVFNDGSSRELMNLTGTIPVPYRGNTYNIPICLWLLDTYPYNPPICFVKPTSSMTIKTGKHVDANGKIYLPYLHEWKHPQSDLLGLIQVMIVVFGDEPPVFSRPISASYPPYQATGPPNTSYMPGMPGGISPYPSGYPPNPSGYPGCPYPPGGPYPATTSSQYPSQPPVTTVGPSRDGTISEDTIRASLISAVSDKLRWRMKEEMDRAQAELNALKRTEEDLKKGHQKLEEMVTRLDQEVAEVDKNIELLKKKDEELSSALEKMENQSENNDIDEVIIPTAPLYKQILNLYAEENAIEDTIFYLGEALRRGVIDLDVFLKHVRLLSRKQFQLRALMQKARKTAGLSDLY
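qHTS FP binding, 20 min r.t.: 10 uM Tsg101 domain + 50 nM FITC-PTAP peptide, pH 7.5 HEPES buffer with TCEP and EDTA.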
DRV1 agonist: qHTS for Agonists of Human Resolvin D1 Receptor DRV1 | CHO-K1 GPR32 beta-arrestin PathHunter luminescence, 90 min; zero percent set by DMSO-only wells | activation, % at 76.9 µM | 48,000 tested, 2.5% active | Probable G-protein coupled receptor 32 (Homo sapiens), O75388;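 active = activation of at least 60% and not above a set upper limit, about 1 call in 100 departs from these limits; inconclusive = activation of 40% to 60%, or above that upper limit; inactive = activation under 40%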
Target sequence (O75388 whole entry, looked up): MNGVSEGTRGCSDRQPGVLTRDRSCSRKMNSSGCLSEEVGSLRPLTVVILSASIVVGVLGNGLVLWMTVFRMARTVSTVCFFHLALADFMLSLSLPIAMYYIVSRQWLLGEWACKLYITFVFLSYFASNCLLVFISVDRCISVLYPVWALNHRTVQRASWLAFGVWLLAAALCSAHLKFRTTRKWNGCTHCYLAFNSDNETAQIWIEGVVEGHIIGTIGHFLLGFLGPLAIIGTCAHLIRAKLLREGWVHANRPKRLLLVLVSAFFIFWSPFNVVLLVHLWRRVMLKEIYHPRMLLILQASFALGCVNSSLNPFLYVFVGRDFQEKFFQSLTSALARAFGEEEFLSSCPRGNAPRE
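Step 1: seed CHO-K1 GPR32 beta-arrestin cells, 2,500/well, overnight at 37 °C. Step 2: add compounds, 90 min at 37 °C. Step 3: detection reagent, 1 h ambient, then luminescence.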
Large screens that a line does not name were inactive; ! = repeats disagree. The list is not random: actives were taken first. Their share in the collection is about 3.7%. Unless noted, calls come from the whole dose curve; as a rule, active = well fitted curve in the direction sought with a large enough effect; inconclusive = small, poorly fitted or top-dose-only effect, or another doubt; inactive = no such curve, though single readings can be large; an effect the other way counts as inactive or inconclusive.

COc1ccccc1N1CCN(C(=O)c2oc3ccccc3c2N)CC1	DRV1 agonist 71 (no result: HTT-AS promoter, HTT promoter inh)
Cc1cc(NS(=O)(=O)c2ccc(NC(=O)COc3cc(C)c(Br)cc3C(C)C)cc2)no1	DRV1 agonist 107.3
Cc1ccccc1-c1nc(CS(=O)(=O)CC(=O)NCC(C)c2ccccc2)c(C)o1 (stereo not drawn)	DRV1 agonist 70
CC(CC1c2ccccc2CCc2ccccc21)CN(C)C (stereo not drawn)	none (no result: B2AR arrestin ag, GALK inhibitor, TSG101-PTAP inh)
COc1ccc(-c2cc(C(F)(F)F)nc(S(C)(=O)=O)n2)cc1	HTT promoter inh inconclusive, DRV1 agonist 109
Cc1cc(=O)[nH]c2nnc(SCC(=O)Nc3cc(C(F)(F)F)ccc3Cl)n12	none
C=CC[C@@H]1C=C(C)C[C@H](C)C[C@H](OC)[C@H]2O[C@@](O)(C(=O)C(=O)N3CCCC[C@H]3C(=O)O[C@H](C(C)=C[C@@H]3CC[C@H](O)[C@H](OC)C3)[C@@H](C)[C@@H](O)CC1=O)[C@@H](C)C[C@@H]2OC	HTT promoter inh inconclusive (no result: B2AR arrestin ag, GALK inhibitor, TSG101-PTAP inh, DRV1 agonist)
O=C(CSc1nnc2[nH]c(=O)cc(-c3ccccc3)n12)Nc1cc(C(F)(F)F)ccc1Cl	HTT-AS promoter 17.8µM
COc1ccc(CNC(=O)C2CCCN(c3nnc(C)c4c(C)n(-c5ccc(C)cc5)nc34)C2)cc1 (stereo not drawn)	none
COc1ccc(CC2SC(=O)NC2=O)cc1C(=O)NCc1ccc(C(F)(F)F)cc1 (stereo not drawn)	none (no result: B2AR arrestin ag, GALK inhibitor, TSG101-PTAP inh, DRV1 agonist)
Cc1cc(O)c2c(O)c3c(O)cccc3cc2c1	DRV1 agonist 108 (no result: B2AR arrestin ag, GALK inhibitor, TSG101-PTAP inh)
CC1CCc2c(sc(NC(=O)CCCOc3ccccc3)c2C(N)=O)C1 (stereo not drawn)	DRV1 agonist 95.9
Cc1ccc(Nc2nc3nonc3nc2Nc2cccc(C(F)(F)F)c2)cc1Cl	HTT promoter inh 1.3µM
CCOc1ccccc1NC(=O)c1c(NC(=O)c2ccccc2)sc2c1CCCC2	DRV1 agonist 66.3
CCc1ccc(CNC(=O)CN(c2ccc(C)cc2)S(=O)(=O)N(C)C)cc1	DRV1 agonist 87.2
CCOC(=O)C1=C(C)NC(C)=C(C(=O)OC)C1c1cccc(Cl)c1Cl (stereo not drawn)	DRV1 agonist 109.5! (no result: B2AR arrestin ag, GALK inhibitor, TSG101-PTAP inh)
O=C(COc1ccc2oc3c(c2c1)CCCC3)Nc1ccc(Cl)cc1	DRV1 agonist 74.5
O=C(CSc1cn(CCNC(=O)c2c(F)cccc2F)c2ccccc12)Nc1ccccc1F	DRV1 agonist 66
O=C(NCCn1cc(SCc2ccccc2F)c2ccccc21)c1cccs1	HTT promoter inh inconclusive, DRV1 agonist 66.5
COc1cccc2cc(C(=O)Nc3ccc(CC(=O)O)cc3)c(=O)oc12	HTT promoter inh 0.28µM
COc1ccc(C(=O)Nc2cccc(OCc3cc(=O)n4c5c(sc4n3)CCCC5)c2)cc1OC	DRV1 agonist 63
CC(=O)c1ccc(NC(=O)C2Cc3ccccc3N2C(=O)c2ccccc2)cc1 (stereo not drawn)	none
CO[C@H]1C[C@@H]2CC[C@@H](C)[C@@](O)(O2)C(=O)C(=O)N2CCCC[C@@H]2C(=O)O[C@H]([C@H](C)C[C@@H]2CC[C@H](OC(=O)C(C)(CO)CO)[C@H](OC)C2)CC(=O)[C@H](C)C=C(C)[C@@H](O)[C@@H](OC)C(=O)[C@H](C)C[C@H](C)C=CC=CC=C1C	none (no result: B2AR arrestin ag, GALK inhibitor, TSG101-PTAP inh, DRV1 agonist)
CCN(C(=O)CSc1nc2ccccc2nc1Cc1ccc(F)cc1)c1cccc(C)c1	none
COc1ccc(S(=O)(=O)c2c(SC)nn(CC(=O)Nc3ccc(C)c(Cl)c3)c2N)cc1	HTT promoter inh inconclusive, DRV1 agonist 85.6
CCCNS(=O)(=O)Nc1ncnc(OCCOc2ncc(Br)cn2)c1-c1ccc(Br)cc1	none (no result: B2AR arrestin ag, GALK inhibitor, TSG101-PTAP inh, DRV1 agonist)
Cc1ccccc1NC(=O)c1c(NC(=O)c2ccncc2)sc2c1CCC(C(C)(C)C)C2 (stereo not drawn)	DRV1 agonist 72.5
CCOC(=O)c1c(C)[nH]c(C)c1S(=O)(=O)NCC(=O)NCc1cccc(Br)c1	none
Cc1cc(Nc2cccc(C(F)(F)F)c2)ncn1	none
COc1ccccc1NC(=O)c1c(NC(=O)Cc2ccccc2)sc2c1CCC(C(C)(C)C)C2 (stereo not drawn)	none
COc1ccc(-c2cc(C(F)(F)F)nc(NCc3ccccc3)n2)cc1	GALK inhibitor inconclusive
Cc1ccc(OCC(=O)Nc2ccc(S(=O)(=O)Nc3cc(C)on3)cc2)c(Br)c1	DRV1 agonist inconclusive
O=[N+]([O-])c1cn2c(n1)OC[C@@H](OCc1ccc(OC(F)(F)F)cc1)C2	none (no result: B2AR arrestin ag, GALK inhibitor, TSG101-PTAP inh, DRV1 agonist)
Cc1ccc(CNc2oc(-c3ccc(COc4ccc(Cl)cc4)o3)nc2C#N)cc1	HTT promoter inh inconclusive
Nc1ncnc2c1c(-c1cccc(OCc3ccccc3)c1)cn2C1CC(CN2CCC2)C1 (stereo not drawn)	none (no result: B2AR arrestin ag, GALK inhibitor, TSG101-PTAP inh, DRV1 agonist)
O=C(CCCc1nc(-c2ccc(Cl)cc2)no1)NCc1ccco1	HTT promoter inh inconclusive
CCOC(=O)c1c(C)[nH]c(C)c1S(=O)(=O)N(C)CC(=O)NCc1cccc(Br)c1	DRV1 agonist 101
CC[C@@H]([C@H](C)O)n1ncn(-c2ccc(N3CCN(c4ccc(OC[C@@H]5CO[C@@](Cn6cncn6)(c6ccc(F)cc6F)C5)cc4)CC3)cc2)c1=O	DRV1 agonist 67.7 (no result: B2AR arrestin ag, GALK inhibitor, TSG101-PTAP inh)
O=C(Nc1cccc(OCc2cc(=O)n3c4c(sc3n2)CCCC4)c1)c1ccc(F)cc1	none
O=C(Nc1ncc(SCCN2CCCC2)s1)[C@]1(c2ccc(S(=O)(=O)C3CC3)cc2)C[C@@H]1C1CCCCC1	none (no result: B2AR arrestin ag, GALK inhibitor, TSG101-PTAP inh, DRV1 agonist)
CCCCN(C)C(=O)C1CCCN(c2ncnc3onc(C)c23)C1 (stereo not drawn)	HTT promoter inh 1.78µM
Cc1ccc(OCCCC(=O)Nc2sc3c(c2C(N)=O)CCC(C)C3)cc1 (stereo not drawn)	none (no result: HTT-AS promoter, HTT promoter inh)
COc1ccc(-n2nc3c(N4CCCC(C(=O)NCc5ccc(C)cc5)C4)nnc(C)c3c2C)cc1 (stereo not drawn)	DRV1 agonist 111.4
Cc1ccccc1-c1nc(CS(=O)(=O)CC(=O)NCCc2ccccc2)c(C)o1	none
